According to PubChem BioAssay AID1578 (Sanford-Burnham Center for Chemical Genomics, 2009):
Several values for one entry are separate records, joined by “and”; a condition that tells them apart may be missing. Equal entries are not always repeated. Out of some 290,000 compounds screened, about 3,000 (1%) were called active. No stated cut-off is given here; in the data, active means inhibition mostly above about 36% (no sharp cut-off); inactive means mostly below about 34%. The full list was thinned out, with actives kept by preference. The source holds several records for some structures; these can differ, active in one and inactive in another.

Assay: NOD1 signaling inhibitors, primary screen, cell-based, luminescence, uHTS (AID 1578);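 further: HEK-293T reporter cells stimulated with the NOD1 agonist gamma-tri-DAP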
Settings: NOD1-driven NF-kB luciferase reporter cells, at 4 µM, stronger effect = higher value

inhibition, 36% (inactive) and 65.2% (active):
O=C(O)CSc1cccc2cccnc12

inhibition, inactive:
CC(C)[C@H](NC(=O)[C@@H]1Cc2ccccc2CN1)C(=O)NC1CCCCC1 -12.1%
CN1CCN(CCCNc2c(C=O)c(=O)[nH]c3ccccc23)CC1 -5.5%
C=C(C)COc1ccc(-c2[nH]ncc2-c2ccc(Br)cc2)c(O)c1 -22.6%
CC1(C)CC(=O)C(C=NCC2CCNCC2)=C(O)C1 -6.2%
CN1/C(=C\C(=O)C[n+]2cccc(Br)c2)C(C)(C)c2ccccc21 30.4%
CCS(=O)(=O)N1CCN(S(=O)(=O)c2ccc3c(c2)OCCO3)CC1 24.1%
CC(=O)Nc1ccc(C(=O)OCC(=O)Nc2c(F)cccc2F)cc1 -4.7%
COC(=O)c1ccc(NC(=O)CNC(=O)C2CCCCC2)cc1 -20.7%
C/C(N)=C(/C#N)C(=O)COC(=O)CC12CC3CC(CC(C3)C1)C2 14.9%
OCCN1CCN(c2nc(-c3ccccc3)c3cc(Br)ccc3n2)CC1 -12.3%
CC(=O)N1c2ccccc2C(C)(C)C2CCC(C)CC21 (stereo not drawn) -5.9%
Cc1ccccc1Oc1nc2ccccn2c(=O)c1/C=C(\C#N)C(=O)Nc1c(C)n(C)n(-c2ccccc2)c1=O -32.9%
Cc1cccc(C)c1NC(=O)CSc1nnc([C@@H]2CCCN2C(=O)OC(C)(C)C)o1 -0.7%
ClC(/C=N/n1cnnc1)=C/c1ccccc1 1.7%
Cc1cc(C(=O)COC(=O)CN(C)S(=O)(=O)c2ccc(Cl)cc2)c(C)n1Cc1cccs1 -20.9%
COCCNC(=S)N/N=C/c1ccccc1C(=O)O -17.1%
CCCNC(=O)COC(=O)CCC(=O)c1cccs1 -7.8%
COc1ccc(CC(=O)NNC(=O)COc2ccc3ccccc3c2)cc1 -32%
CCOC(=O)N1CCN(C(=O)c2c[nH]c3ccc(S(=O)(=O)N(C)c4ccc(F)cc4)cc3c2=O)CC1 -23.5%
CCCCC(=O)Nc1cc2nn(-c3ccc(OC)cc3)nc2cc1C -94.7%
CCOC(=O)c1cnc2ccc(OCC)cc2c1NCCN1CCOCC1 -21.5%
O=C(N/N=C(/c1ccccc1)c1ccncc1)c1ccc2c(c1)OCO2 -26.7%
O=S(=O)(c1cccs1)N1CCN(Cc2nc3ccccc3s2)CC1 -23.6%
COc1ccc(OC)c(S(=O)(=O)N/N=C\c2c[nH]c3ccccc23)c1 30.3%
CCCN1CN(Cc2ccccc2)CNC1=S -23.1%
CCOP(=O)(OCC)C(NC(=O)Nc1ccccc1)c1ccccc1 (stereo not drawn) -11.6%
Cc1ccc(-n2c3c(c(=O)[nH]c2=O)C(NS(=O)(=O)c2ccc(Cl)cc2)(C(F)(F)F)C(=O)N3)cc1 (stereo not drawn) -31.8%
COc1ccc(C2(c3ccc(OC)cc3)NC(=O)N(CC(=O)Nc3ccccc3C(F)(F)F)C2=O)cc1 -18.1%
O=P(c1ccccc1)(c1ccccc1)C1CCCO1 (stereo not drawn) 4.7%
COc1ccc(CC(=O)N2CCN(c3cccc(C)c3C)CC2)cc1 -24.5%
COCCN1C(=O)c2cc(C(=O)Nc3cccc(F)c3)ccc2C1Nc1cccc(F)c1 (stereo not drawn) 2.2%
CCOC(=O)c1ccc(Nc2c(OCC)c(=O)c2=O)cc1 8%
Cc1cc(NC(=O)CSc2nc3ccccc3c(=O)n2Cc2ccccc2)no1 5%
O=C(Nc1ccc(N2CCN(C(=O)c3ccccc3)CC2)cc1)c1ccc2c(c1)OCCO2 31.2%
CN(C)CCNC(=O)/C(=C/c1ccc(-c2ccc(Cl)cc2)o1)NC(=O)c1ccccc1 -19.3%
Cc1ccc(N(C(C)C(=O)Nc2cccc(N(C)S(C)(=O)=O)c2)S(C)(=O)=O)cc1 (stereo not drawn) -21.2%
O=C(NC(c1ccccc1)c1ccccc1)c1cccc(S(=O)(=O)NCc2ccccc2)c1 -4.9%
COc1ccccc1C1C(C#N)=C(N)N(c2cccnc2)C2=C1C(=O)CC(C)(C)C2 (stereo not drawn) -21.9%
COc1cccc(OCC(O)CNC(C)c2ccccc2)c1 (stereo not drawn) -39.9%
COc1ccc(C)cc1NC(=O)NNC(=O)C(C)Oc1ccc(F)cc1Cl (stereo not drawn) -17.8%
Cc1nc(N2CCN(C(=O)CCC(=O)O)CC2)c2c(C)c(C)sc2n1 -16.7%
CN(C)/C=C/C(=O)c1cnc(-c2ccccc2Cl)s1 -20.8%
Cc1cccc(-c2noc(-c3ccc4c(c3)OCO4)n2)c1 -27.9%
CCOc1ccc2nc(NC(=O)CSc3nc4cccnc4n3C)sc2c1 -1%
COc1ccc(-c2csc3ncnc(Nc4ccc(O)cc4)c23)cc1 15.8%
CCN(CC)CCNCC1C(=O)O[C@@H]2C[C@@]3(C)CCC[C@H](C)C3=C[C@H]12 (stereo partly drawn) -10.7%
CC1CCN(c2ncnc3c2cnn3-c2ccccc2)CC1 -77.4%
COc1ccc(NC(=O)c2ccccc2NC(=O)NC2CCCCC2)cc1 -14.5%
O=C(O)c1ccc(NCc2cccnc2)c([N+](=O)[O-])c1 -17.4%
CC(=O)NNC(=O)CCn1c2c(c3ccccc31)CCCC2 -2%
Nc1nc(-c2ccc(NC(=O)c3ccco3)cc2)cs1 -4.3%
COc1ccc(CNC(=O)CN2CCN(c3cccc(C)c3C)CC2)cc1 -3.6%
Cc1ccc(-c2nc(CN3CCCC(C(=O)N4CCOCC4)C3)c(C)o2)cc1 (stereo not drawn) -23.5%
CC(=O)c1ccc(OCc2cc(C(=O)NC3CCCCC3)no2)cc1 -46.8%
COc1ccc(CNc2ncnc3sccc23)cc1 41.7%
CCOC(=O)COc1c(Br)cc(C2NC(=O)NC(C)=C2C(C)=O)cc1OC (stereo not drawn) -12.4%
Cc1cc(Cl)ccc1C(=O)C1CCCN(C(=O)c2cnn(C(C)C)c2)C1 (stereo not drawn) -17.9%
CCOc1ccc(-c2nc(N)ncc2-c2ccc(OC)cc2)c(O)c1 7.2%
CC(=O)c1c(C)[nH]c(C(=O)Nc2ccc(C)c(S(=O)(=O)N(C)C)c2)c1C -63.3%
O=C(Cc1cccs1)Nc1nc2ccccc2s1 -32.2%
COc1cccc(OCC(O)CN2CCN(c3ccccc3)CC2)c1 (stereo not drawn) 2.2% and -2.1%
O=S(=O)(/N=C(/Nc1cc(N2CCOCC2)ncn1)c1ccccc1)c1ccccc1 0.2%
c1ccc(-c2cnc(-c3cccnc3)o2)cc1 -16.8%
CCOC(=O)C1(CCc2ccccc2)CCN(Cc2ccc(C(=O)OC)cc2)CC1 13.7%
CC1CCN(CCCNC(=O)c2ccc3c(Cl)c4c(nc3c2)CCCC4)CC1 0.2%
CCC(=O)N1CCc2cc(S(=O)(=O)Nc3ccccc3C)ccc21 3.4%
Cc1onc(-c2ccccc2Cl)c1C(=O)N/N=C(\N)COc1ccc(Cl)cc1 8.6%
O=C(O)c1cccc(NC(=O)c2cccc(S(=O)(=O)N3CCc4ccccc43)c2)c1 29.9%
COc1ccc(N(CC(=O)Nc2cc([N+](=O)[O-])ccc2C)S(C)(=O)=O)cc1OC 1.1%
COc1ccc(/C=N/NC(=O)CCC(=O)Nc2ccccc2)cc1OC -8.6%
Cc1ccccc1CN1CCN(CC(=O)NCc2ccco2)C1=O -14.9%
O=C(NCCCn1ccnc1)/C(=C/c1ccccc1)NC(=O)c1ccccc1 32.8%
C[n+]1c2n(c3ccccc31)N=C(c1ccccc1)CS2 5% and 22.1%
Cc1cc(C)nc(N(C#N)S(=O)(=O)c2ccccc2)n1 9.1%
O=C(O)CN1C(=O)CSc2ccccc21 14.5%
CC(C)CC(COCc1cccc(Cl)c1)N1CCN(C(=O)c2ccc(C(F)(F)F)cc2)CCC1=O (stereo not drawn) -7.1%
O=C(O)CSc1c(-c2ccccc2)c2cc(Cl)ccc2[nH]c1=O -28.5%
O=C(O)CCCCCNCc1ccncc1 -8%

inhibition, active:
O=C(NCc1cccnc1)/C(=C\c1ccc(-c2ccc(Br)cc2)o1)S(=O)(=O)c1ccccc1 106%
O=C(COC(=O)/C=C/C(=O)N1CCN(c2ccccc2)CC1)NC(c1ccccc1)c1ccccc1 76.2%
COc1ccc2nc(C)cc(Sc3nc4ccccc4s3)c2c1 47.7%
CCCCCCCCCCCC(=O)NC(C(=O)O)C(O)c1ccccc1 (stereo not drawn) 55.2%
O=C(/C=C\Nc1ccc2c(c1)OCO2)c1ccccn1 70.6%
O=C(c1ccc(-c2nc3ccccc3s2)s1)N1CCOCC1 82.9%
CCCN1C/C(=C/c2ccc3c(c2)OCO3)C(=O)/C(=C/c2ccc3c(c2)OCO3)C1 67.2%
O=C1C=C(NCc2ccccc2)c2ccccc2C1=O 78.8%
CN(C)c1nc(C=C(C#N)C#N)c(Cl)n1-c1ccc(F)cc1 80.7%
Cc1ccc(C(=O)n2c(N)nc3ccccc32)cc1 41.2%
CCOc1ccc(OCc2cccc(C(=O)O)c2)cc1 97.5%
Cc1cc(C)c(/C=C(\C#N)C(N)=S)c(C)c1 106%
Cc1ccccc1NC(=O)c1ccc(Nc2c([N+](=O)[O-])cc([N+](=O)[O-])c3ccccc23)cc1 76.4%
Cc1cc(C(=O)COC(=O)c2ccco2)c(C)n1Cc1ccco1 45.8%
